Test results reported in PubChem BioAssay (NCATS).
Inconclusive results are not listed. The source made the active and inactive calls. Unless noted, calls come from the whole dose curve.

Columns and labels:
[1] = target: Bile acid receptor (Homo sapiens) (UniProt Q96RI1); assay: qHTS assay for small molecule agonists of farnesoid X receptor signaling (AID 588527); conditions: HEK293T FXR-UAS-bla, beta-lactamase ratio, 16 h; activation: hits give high values;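 note: series mostly up to about 77 µM; 0% = vehicle basal and 100% = reference agonist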
Chain of Bile acid receptor (Homo sapiens) (Q96RI1 whole entry, looked up): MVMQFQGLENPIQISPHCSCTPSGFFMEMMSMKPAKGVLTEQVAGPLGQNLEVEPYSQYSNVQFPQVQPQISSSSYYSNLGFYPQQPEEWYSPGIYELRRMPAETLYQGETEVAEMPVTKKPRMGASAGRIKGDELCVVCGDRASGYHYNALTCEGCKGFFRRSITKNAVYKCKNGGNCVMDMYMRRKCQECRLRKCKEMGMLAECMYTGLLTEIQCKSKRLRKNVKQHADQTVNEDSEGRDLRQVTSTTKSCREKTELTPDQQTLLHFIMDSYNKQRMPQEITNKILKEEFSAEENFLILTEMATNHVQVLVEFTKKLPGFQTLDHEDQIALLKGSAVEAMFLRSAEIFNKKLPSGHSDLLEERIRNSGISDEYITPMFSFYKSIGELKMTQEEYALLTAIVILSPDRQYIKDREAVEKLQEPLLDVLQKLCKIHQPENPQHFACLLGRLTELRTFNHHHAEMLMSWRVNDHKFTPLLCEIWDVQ
Outline: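 Quantitative HTS used FXR-UAS-bla HEK293T cells with 16 h compound incubation at 37 C. EC50 values came from concentration-response curves normalized to chenodeoxycholic acid.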

[2] = target: Peroxisome proliferator-activated receptor delta (Homo sapiens) (UniProt Q03181); assay: qHTS assay for small molecule agonists of peroxisome proliferator-activated receptor delta signaling (AID 588534);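 note: 0% = DMSO basal wells and 100% = positive control agonist at 10 µM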
Chain of Peroxisome proliferator-activated receptor delta (Homo sapiens) (Q03181 whole entry, looked up): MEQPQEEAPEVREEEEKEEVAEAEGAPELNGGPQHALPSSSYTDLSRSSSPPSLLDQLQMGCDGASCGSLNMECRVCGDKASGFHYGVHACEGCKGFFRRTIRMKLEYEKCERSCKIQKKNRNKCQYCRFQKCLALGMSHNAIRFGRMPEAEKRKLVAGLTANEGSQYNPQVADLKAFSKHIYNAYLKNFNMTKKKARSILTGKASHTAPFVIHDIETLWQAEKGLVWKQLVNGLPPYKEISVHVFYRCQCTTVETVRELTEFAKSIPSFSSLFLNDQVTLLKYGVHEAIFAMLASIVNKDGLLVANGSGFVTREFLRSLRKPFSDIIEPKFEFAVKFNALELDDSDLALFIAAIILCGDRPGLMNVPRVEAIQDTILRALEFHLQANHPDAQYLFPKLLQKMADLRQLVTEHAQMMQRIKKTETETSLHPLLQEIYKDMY
Outline: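 Titration series tested in agonist mode on beta-lactamase reporter cells; 18 hrs at 37 C after a 5 hr pre-incubation. Readout: CCF4 fluorescence, 2 hrs RT. Hill equation gives EC50 and maximal response.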

[3] = qHTS for Inhibitors of the Functional Ribonucleoprotein Complex (vRNP) of Lassa (LASV) Arenavirus: LASV Primary Screen - GLuc reporter signal (AID 1347082; calls by dose curve; tested in HEK293 reporter line; note: series mostly up to about 57 µM; % is set by controls: 0 for no effect and ±100 for the full control effect; nearly all actives have a fitted effect of over 60% in size)
[4] = qHTS for Inhibitors of the Functional Ribonucleoprotein Complex (vRNP) of Lassa (LASV) Arenavirus: Viability assay - alamar blue signal for LASV Primary Screen (AID 1347083; calls by dose curve; tested in HEK293 reporter line; note: series mostly up to about 57 µM; % is set by controls: 0 for no effect and ±100 for the full control effect; nearly all actives have a fitted effect of over 80% in size)
[5] = qHTS for Inhibitors of the Functional Ribonucleoprotein Complex (vRNP) of Lymphocytic Choriomeningitis Arenaviruses (LCMV): Viability assay - alamar blue signal for LCMV Primary Screen (AID 1347085; calls by dose curve; tested in HEK293 reporter line; note: series mostly up to about 57 µM; % is set by controls: 0 for no effect and ±100 for the full control effect; nearly all actives have a fitted effect of over 80% in size)
[6] = target: Nucleoprotein (Lymphocytic choriomeningitis virus (strain Armstrong)) (UniProt P09992); assay: qHTS for Inhibitors of the Functional Ribonucleoprotein Complex (vRNP) of Lymphocytic Choriomeningitis Arenaviruses (LCMV): LCMV Primary Screen - GLuc reporter signal (AID 1347086); note: series mostly up to about 57 µM; % is set by controls: 0 for no effect and ±100 for the full control effect; nearly all actives have a fitted effect of over 70% in size
Chain of Nucleoprotein (Lymphocytic choriomeningitis virus (strain Armstrong)) (P09992 whole entry, looked up): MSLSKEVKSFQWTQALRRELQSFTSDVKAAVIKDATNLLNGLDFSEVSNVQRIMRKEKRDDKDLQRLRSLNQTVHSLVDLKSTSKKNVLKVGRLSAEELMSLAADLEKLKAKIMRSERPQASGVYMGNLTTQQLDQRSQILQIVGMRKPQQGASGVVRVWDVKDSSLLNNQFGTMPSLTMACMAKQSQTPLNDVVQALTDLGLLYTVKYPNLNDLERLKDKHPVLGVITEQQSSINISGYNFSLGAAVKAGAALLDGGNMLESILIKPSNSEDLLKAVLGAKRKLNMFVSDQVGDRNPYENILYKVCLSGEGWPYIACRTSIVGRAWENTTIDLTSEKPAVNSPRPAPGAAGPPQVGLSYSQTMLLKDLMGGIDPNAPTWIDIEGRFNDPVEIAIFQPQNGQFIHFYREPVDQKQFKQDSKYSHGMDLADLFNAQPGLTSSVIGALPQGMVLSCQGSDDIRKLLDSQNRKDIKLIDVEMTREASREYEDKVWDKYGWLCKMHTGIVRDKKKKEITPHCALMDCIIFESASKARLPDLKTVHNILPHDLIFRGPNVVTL

[7] = target: Cytochrome P450 3A4 (Homo sapiens) (UniProt P08684); assay: qHTS Assay for Inhibitors and Substrates of Cytochrome P450 3A4 (AID 884; active = well fitted curve in the direction sought with a large enough effect; an effect the other way counts as inactive or inconclusive; note: series mostly up to about 57 µM; % is set by controls: 0 for no effect and ±100 for the full control effect; nearly all actives have a fitted effect of over 50% in size)
Chain of Cytochrome P450 3A4 (Homo sapiens) (P08684 whole entry, looked up): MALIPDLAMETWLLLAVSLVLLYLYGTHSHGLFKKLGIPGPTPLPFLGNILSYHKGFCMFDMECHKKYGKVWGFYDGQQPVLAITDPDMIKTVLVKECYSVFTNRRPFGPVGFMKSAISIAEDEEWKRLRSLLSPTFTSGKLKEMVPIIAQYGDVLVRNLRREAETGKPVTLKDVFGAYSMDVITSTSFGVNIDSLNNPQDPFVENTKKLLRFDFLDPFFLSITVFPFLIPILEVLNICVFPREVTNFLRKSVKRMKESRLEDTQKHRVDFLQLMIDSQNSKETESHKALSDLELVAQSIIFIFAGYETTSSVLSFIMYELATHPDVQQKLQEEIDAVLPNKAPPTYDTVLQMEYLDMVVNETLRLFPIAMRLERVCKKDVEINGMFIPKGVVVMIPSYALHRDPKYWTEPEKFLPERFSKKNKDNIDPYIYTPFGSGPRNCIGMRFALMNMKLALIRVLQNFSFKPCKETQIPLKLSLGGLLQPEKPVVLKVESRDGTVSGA
Outline: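 Luminescent readout of luciferin produced by CYP3A4 (20 nM) dealkylation of Luciferin-PPXE, 25 uM (its KM). NADPH-driven reaction ran 60 min at RT after 10 min compound preincubation; data scaled to 57 uM ketoconazole as 100% inhibition.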

[8] = target: Ubiquitin carboxyl-terminal hydrolase 1 (Homo sapiens) (UniProt O94782); assay: Inhibitors of USP1/UAF1: Pilot qHTS (AID 504865; active = well fitted curve in the direction sought with a large enough effect; an effect the other way counts as inactive or inconclusive;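 note: rhodamine fluorescence freed from ubiquitin-rhodamine substrate followed over time; top concentration of the series differs between compounds; % is set by controls: 0 for no effect and ±100 for the full control effect; nearly all actives have a fitted effect of over 35% in size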)
Chain of Ubiquitin carboxyl-terminal hydrolase 1 (Homo sapiens) (O94782 whole entry, looked up): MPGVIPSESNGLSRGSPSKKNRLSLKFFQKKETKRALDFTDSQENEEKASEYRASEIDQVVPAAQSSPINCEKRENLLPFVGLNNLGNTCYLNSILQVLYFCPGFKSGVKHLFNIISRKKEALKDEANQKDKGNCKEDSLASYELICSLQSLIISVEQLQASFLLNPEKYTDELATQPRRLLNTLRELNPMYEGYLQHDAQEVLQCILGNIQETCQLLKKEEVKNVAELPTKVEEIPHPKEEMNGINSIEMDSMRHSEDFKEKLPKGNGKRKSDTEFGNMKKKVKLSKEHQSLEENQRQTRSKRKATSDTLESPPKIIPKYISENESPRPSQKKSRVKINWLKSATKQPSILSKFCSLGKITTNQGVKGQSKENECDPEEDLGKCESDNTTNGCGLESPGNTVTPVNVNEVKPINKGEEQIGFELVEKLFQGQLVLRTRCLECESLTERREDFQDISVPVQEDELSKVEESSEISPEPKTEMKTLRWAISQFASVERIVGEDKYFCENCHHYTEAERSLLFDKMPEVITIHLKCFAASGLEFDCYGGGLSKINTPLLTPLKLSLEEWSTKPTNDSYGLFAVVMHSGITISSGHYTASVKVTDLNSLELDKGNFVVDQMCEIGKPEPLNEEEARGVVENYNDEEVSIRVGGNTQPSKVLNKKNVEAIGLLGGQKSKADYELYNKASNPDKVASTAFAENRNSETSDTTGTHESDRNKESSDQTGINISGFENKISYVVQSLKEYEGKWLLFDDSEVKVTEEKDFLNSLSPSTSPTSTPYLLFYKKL
Outline: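 USP1/UAF1 complex at 1 nM preincubated 15 min at room temperature with compound, then Ub-Rho substrate added at 150 nM final. Fluorescence (480/540 nm) read kinetically in 50 mM HEPES pH 7.8, 0.5 mM EDTA, 1 mM TCEP, 0.1 mg/ml BSA, 0.01% Tween-20.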

[9] = target: DNA dC->dU-editing enzyme APOBEC-3G (Homo sapiens) (UniProt Q9HC16); assay: qHTS for inhibitors of Vif-A3G interactions: Validation (AID 588379; active = well fitted curve in the direction sought with a large enough effect; an effect the other way counts as inactive or inconclusive; note: 0% is about no effect)
Chain of DNA dC->dU-editing enzyme APOBEC-3G (Homo sapiens) (Q9HC16 whole entry, looked up): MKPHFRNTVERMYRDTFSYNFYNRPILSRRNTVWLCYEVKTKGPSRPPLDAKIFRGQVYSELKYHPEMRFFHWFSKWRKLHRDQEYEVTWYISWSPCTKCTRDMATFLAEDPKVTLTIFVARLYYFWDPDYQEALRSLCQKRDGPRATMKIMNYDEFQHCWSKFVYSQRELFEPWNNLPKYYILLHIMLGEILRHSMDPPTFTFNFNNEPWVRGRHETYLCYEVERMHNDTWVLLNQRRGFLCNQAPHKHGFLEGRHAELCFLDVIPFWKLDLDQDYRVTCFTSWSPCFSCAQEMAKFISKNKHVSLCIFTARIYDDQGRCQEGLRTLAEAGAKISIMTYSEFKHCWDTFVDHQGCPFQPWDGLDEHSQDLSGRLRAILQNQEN
Outline: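 Yellow fluorescence (Ex 488, Em 500-530) of Vif-coexpressing HeLa A3G-eYFP cells, scanned by Acumen cytometer, reports blocked A3G degradation. Cells plated at 700/well overnight at 37 deg C before compound addition, then a further overnight compound incubation at 37 deg C.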

[10] = target: Alpha-galactosidase (Coffea arabica) (UniProt Q42656); assay: Counterscreen for Glucocerebrosidase Inhibitors: qHTS Assay for Coffee Bean alpha-Galactosidase at pH 4.5 (AID 957; active = well fitted curve in the direction sought with a large enough effect; an effect the other way counts as inactive or inconclusive;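 note: series mostly up to about 77 µM; plate controls were enzyme alone for no effect and no enzyme for full effect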)
Chain of Alpha-galactosidase (Coffea arabica) (Q42656 whole entry, looked up): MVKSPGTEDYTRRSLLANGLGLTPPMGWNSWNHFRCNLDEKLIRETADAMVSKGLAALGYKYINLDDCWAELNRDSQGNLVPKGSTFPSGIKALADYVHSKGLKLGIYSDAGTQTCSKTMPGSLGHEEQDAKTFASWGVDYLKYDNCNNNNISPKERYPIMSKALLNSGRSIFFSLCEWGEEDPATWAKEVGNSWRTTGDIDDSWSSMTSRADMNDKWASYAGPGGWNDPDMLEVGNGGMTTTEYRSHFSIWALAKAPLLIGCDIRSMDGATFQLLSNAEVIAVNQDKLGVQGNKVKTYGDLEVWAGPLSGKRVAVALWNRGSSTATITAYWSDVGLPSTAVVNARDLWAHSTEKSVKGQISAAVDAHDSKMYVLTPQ
Outline: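 Fluorogenic read-out: 4-methylumbelliferone at Ex 365/Em 440 nm after NaOH/glycine stop (pH 10). Enzyme 2 nM, 4-MU-alpha-galactoside 80 uM, citrate buffer pH 4.5, 20 min RT; normalized to no-enzyme and enzyme controls.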

[11] = target: Alpha-galactosidase (Coffea arabica) (UniProt Q42656); assay: Counterscreen for Glucocerebrosidase Inhibitors: qHTS Assay for Coffee Bean alpha-Galactosidase at pH 5.9 (AID 998; active = well fitted curve in the direction sought with a large enough effect; an effect the other way counts as inactive or inconclusive;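 note: plate controls were uninhibited enzyme for no effect and no-enzyme basal signal for full effect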)
Outline: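 In 50 mM citric acid pH 5.9 with 0.005% Tween-20, coffee bean enzyme hydrolyses 80 uM 4-MU alpha-D-galactopyranoside over 20 min at RT. Activity is normalized to controls; AC50 comes from Hill-modelled concentration-response data.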

[12] = Inducers of the Endoplasmic Reticulum Stress Response (ERSR) in human glioma: Validation (AID 504836; active = well fitted curve in the direction sought with a large enough effect; an effect the other way counts as inactive or inconclusive; note: 0% is about no effect)
Outline: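 Stably transfected U87-MG human glioma cells carrying a GRP78-based luminescent sensor were seeded at 1000 cells/well, pin-dosed with compounds and incubated 16 h. Luciferase reagent was then added, and end-point luminescence was read after 10 min at room temperature.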

CC(=O)c1ccccn1
inactive: activation [1] -4.62% | Potency [2] | Potency [3] | Potency [4] | Potency [5] | Potency [6]

O=CN1CCCCC1C1CC[C@H]2CCCCN2C1 (some centres undefined)
inactive: Potency [7] | Potency [8] | Potency [9] | Potency [3] | Potency [4] | Potency [5] | Potency [6]

COC(=O)CCC(=O)OC
inactive: activation [1] 2.67% | Potency [2] | Potency [3] | Potency [4] | Potency [5] | Potency [6]

CN1C2CC(OC(=O)[C@H](CO)c3ccccc3)CC1C1OC12 (some centres undefined)
inactive: Potency [8] | Potency [3] | Potency [4] | Potency [5] | Potency [6]

CCCCC(CC)CO (centres undefined)
inactive: activation [1] -0.465% | Potency [2] | Potency [3] | Potency [4] | Potency [5] | Potency [6]

CC(=O)/C=C/C1C(C)=CCCC1(C)C (centres undefined)
inactive: activation [1] 2.64% | Potency [2] | Potency [3] | Potency [4] | Potency [5] | Potency [6]

CN1CCc2cc(NC(=O)Nc3cccnc3)ccc21
inactive: outcome [10] | outcome [11] | outcome [12] | Potency [3] | Potency [4] | Potency [5] | Potency [6]

CC=O
inactive: activation [1] -1.84% | Potency [2] | Potency [3] | Potency [4] | Potency [5] | Potency [6]
